The values below come from PubChem BioAssay (NCATS).

Inconclusive results are not listed. The source made the active and inactive calls. Unless noted, calls come from the whole dose curve.

A short description of assay [1]: Confirmatory qHTS to identify inhibitors of SARS-CoV-2 cell entry (AID 1645844). Note: nearly all actives have a fitted effect of over 45% in size. Note: potency is the fitted concentration of half-maximal effect. In short, it runs like this:
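Luminescence entry read-out after 48 h: spike-pseudotyped MLV particles (Wuhan-Hu-1, 19-aa C-terminal truncation) added to compound-pretreated (1 h) HEK293-ACE2 cells; Data were normalised to bald PP and spike PP wells.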
Background: Quantitative high-throughput screening tests each substance at several concentrations.

The nature of assay [2]: Cytotoxicity counterscreen for inhibitors of SARS-CoV-2 cell entry (AID 1645845). For activity change, negative = cytotoxicity: % is set by controls: 0 for no effect and ±100 for the full control effect. Note: nearly all actives have a fitted effect of over 50% in size. Note: potency is the fitted concentration of half-maximal effect. The settings on record: outcome: dose series up to 57.1 µM unless noted. In short, it runs like this:
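ATP-content luminescence (ATPLite 1step, 15 min RT) read after 48 h compound exposure of Expi293F cells stably expressing human ACE2; normalized to cells-only wells and media-only wells.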
(The purpose of a counterscreen is to sort out artefacts and off-target activity.)

Assay [3] is described as follows: Primary qHTS to identify inhibitors of SARS-CoV-2 cell entry (AID 1645846). Note: nearly all actives have a fitted effect of over 45% in size. Note: potency is the fitted concentration of half-maximal effect. The conditions noted are these: SARS-CoV-2 pseudovirus cell entry assay, luminescence; activity change, negative = inhibition: at 57.1 µM (top of the series) unless noted. The procedure, abridged:
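Luminescence readout (Bright-Glo luciferase) 48 h after pseudoparticle addition. HEK293-ACE2 cells, 1500/well; compound pre-incubation 1 h; Normalized to spike PP and bald PP.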

Assay [4] in a line: VSVG counterscreen qHTS to identify inhibitors of SARS-CoV-2 cell entry (AID 1645847). For activity change, negative = inhibition: % is set by controls: 0 for no effect and ±100 for the full control effect. Note: nearly all actives have a fitted effect of over 65% in size. Note: potency is the fitted concentration of half-maximal effect. The procedure, abridged:
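HEK293-ACE2 cells (Expi293F stably expressing human ACE2) were pretreated with compound for 1 h at 37 °C, then infected with MLV-based VSV-G pseudotyped particles for 48 h. Luciferase luminescence was normalized to VSV-G PP and bald PP wells.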

Assay [5] in a line: Primary qHTS for inhibitors of nuclear receptor binding SET domain protein 2 (NSD2) in an isogenic RCH-ACV NSD2 p.E1099K mutant (9B) (AID 1645876; active = well fitted curve in the direction sought with a large enough effect; an effect the other way counts as inactive or inconclusive; note: % is set by controls: 0 for no effect and ±100 for the full control effect; nearly all actives have a fitted effect of over 70% in size).
The nature of assay [6]: Primary qHTS for inhibitors of nuclear receptor binding SET domain protein 2 (NSD2) in an RCH-ACV wild type WT cells (2C) (AID 1645877; active = well fitted curve in the direction sought with a large enough effect; an effect the other way counts as inactive or inconclusive; note: % is set by controls: 0 for no effect and ±100 for the full control effect; nearly all actives have a fitted effect of over 70% in size).
Assay [7] addresses Glutathione peroxidase 1 (Homo sapiens) (UniProt P07203). As to the kind of experiment: Primary qHTS Assay for Inhibitors of Recombinant Selenoprotein Glutathione Peroxidase 1 (GPX1) (AID 1845191; active = well fitted curve in the direction sought with a large enough effect; an effect the other way counts as inactive or inconclusive; note: nearly all actives have a fitted effect of over 65% in size). In short, it runs like this: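 NADPH consumption tracked by fluorescence at 340/450 nm between t=0 and t=15 min, room temperature. Final mix: 10 nM GPX1, 100 nM glutathione reductase, 1 mM GSH, 0.5 mM NADPH, 0.5 mM cumene hydroperoxide, 0.01% BSA; 30 min compound–enzyme preincubation.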

Assay [8] in a line: qHTS drug screen for cell cycle checkpoint inhibitors in PARPi-resistant BRCA-mutant ovarian cancer cell lines. (AID 1963452). The conditions noted are these: PEO1/OlaR viability, CellTiter-Glo luminescence, 96 h, stronger effect = lower value. In short, it runs like this: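 PEO1, PEO4 and PEO1/OlaR ovarian cancer cells, 600 per well, exposed 96 h at 37C to a dilution series. Viability read by CellTiter-Glo luminescence, normalized to DMSO and empty wells; activity summarized as Z-AUC.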

Chain of Glutathione peroxidase 1 (Homo sapiens) (P07203 whole entry, looked up): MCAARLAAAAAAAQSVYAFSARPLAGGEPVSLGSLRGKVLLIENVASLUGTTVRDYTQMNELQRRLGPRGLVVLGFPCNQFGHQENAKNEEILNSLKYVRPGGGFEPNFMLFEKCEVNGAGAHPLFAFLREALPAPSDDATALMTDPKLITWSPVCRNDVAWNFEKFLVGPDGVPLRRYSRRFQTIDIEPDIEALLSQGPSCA

In the case of `O=C(c1ccc(Nc2nc(C3CC3)cn3c(-c4cn[nH]c4)cnc23)c(F)c1)N1CCOCC1`, the Potency in assay [1] was 3.41 µM (active); in assay [4], 8.57 µM (active). In assay [2], the Potency entry was “inactive”. The activity change, negative = inhibition in assay [3] is -58.9%.

Consider `CC(=O)N1CCN(CCOc2ccc(C3CCN(C4=Nn5c(nnc5C(F)(F)F)CC4)CC3)cc2)CC1`, for which the Potency in assay [1] and in assay [4] was 19.2 µM (active) throughout. The Potency entry in assay [2] is “inactive”. The activity change, negative = inhibition in assay [3] was -91.8%.

Regarding `O=c1[nH]c([C@@H]2CCCN2)nc2c1oc1ccc(Cl)cc12`, the results for the Potency in assay [1] and in assay [4] were 5.41 µM (active) and 7.64 µM (active), respectively. For the same molecule, the Potency entry in assay [2] is “inactive”.

Consider `CCCCNc1ncc(-c2ccc(CN3CCOCC3)cn2)c(NC2CCC(O)CC2)n1` (stereo not given), for which the Potency in assay [1] was 1.05 µM (active). The Potency result in assay [2] is “inactive”.

For the molecule `C[C@H]1[C@H](O)[C@@H](C)/C=C/C=C/CC/C=C/C=C/C=C/C=C/[C@H](O[C@@H]2O[C@H](C)[C@@H](O)[C@H](N)[C@@H]2O)C[C@@H]2O[C@](O)(C[C@@H](O)[C@H](O)CC[C@@H](O)C[C@@H](O)C[C@@H](O)CC(=O)O[C@H]1C)C[C@H](O)[C@H]2C(=O)O`, in assay [1], the Potency was 9.61 µM (active). In addition, the Potency entry in assay [2], in assay [5], in assay [6] and in assay [7] was “inactive” throughout. The activity change, negative = inhibition in assay [3] was -39.7%. In addition, the figures for the Z-AUC in assay [8], in assay [8] (measured here: PEO1 parental Z-AUC) and in assay [8] (measured here: PEO4 Z-AUC) were 1.03 (inactive), 0.678 and 1.2, respectively.

As to `C[C@@]1(c2ncncc2F)NC(=O)c2cc(-c3cn[nH]c3)ccc21`, the Potency in assay [1] is 3.04 µM (active); in assay [4] it was 4.82 µM (active). The Potency entry in assay [2] is “inactive”.

With `COc1ncc(Nc2ncc(C(C)N3CCN(S(C)(=O)=O)CC3)cc2-c2nc(C)nc(N)n2)cc1F` (stereo not given), the Potency in assay [1] is 1.52 µM (active).

Consider `CC(C)c1cc(CNc2nc(Nc3cc(C4CC4)[nH]n3)cc(N3CCN(C)CC3)n2)on1`, for which the Potency in assay [1] is 0.215 µM (active); in assay [2], 12.6 µM (active); in assay [3], 2.51 µM (active); in assay [4] it was 0.541 µM (active).

For the molecule `CCNCCS(=O)(=O)NC[C@@]1(c2ccccc2)SC(NC(=O)C(C)(C)C)=NN1C(=O)C(C)(C)C`, the Potency is 0.0607 µM (active) in assay [1] and 0.0541 µM (active) in assay [4]. In assay [2], the Potency entry is “inactive”. For the same molecule, in assay [3], the activity change, negative = inhibition is -77.9%.

Consider `CN1C(=O)[C@@H](NC(=O)c2cc(Cc3ccccc3)on2)COc2ccccc21`, for which the Potency result in assay [1], in assay [2] and in assay [4] was “inactive” throughout.

Take `CS[C@H]1SC[C@@H]2C(=O)N(C)[C@H](C(C)C)C(=O)OC[C@H](NC(=O)c3cnc4ccccc4n3)C(=O)N[C@H](C)C(=O)N(C)[C@H]1C(=O)N(C)[C@H](C(C)C)C(=O)OC[C@H](NC(=O)c1cnc3ccccc3n1)C(=O)N[C@H](C)C(=O)N2C`: the Potency in assay [1] was 0.0086 µM (active); in assay [4], 0.0076 µM (active). The Potency entry in assay [2] is “inactive”. Further, in assay [3], the activity change, negative = inhibition was -94.2%.

Consider `CCc1cnn2c(NCc3ccc[n+]([O-])c3)cc(N3CCCC[C@H]3CCO)nc12`, for which the Potency in assay [1] was 0.0541 µM (active); in assay [4] it was 0.0341 µM (active). Further, the Potency result in assay [2] is “inactive”. For the same molecule, the activity change, negative = inhibition in assay [3] was -54%.

For `Nc1ccn([C@@H]2C(F)=C(CO)[C@@H](O)[C@H]2O)c(=O)n1`, the Potency in assay [1] was 1.52 µM (active); in assay [4], 3.04 µM (active). For the same molecule, the Potency entry in assay [2] is “inactive”. In assay [3], the activity change, negative = inhibition was -76.2%.

`CCNC(=O)Nc1ccc(-c2nc3c(c(N4CCOC[C@@H]4C)n2)CCN(C2COC2)C3)cc1`: the Potency in assay [1] was 12.1 µM (active); in assay [3] it was 10 µM (active).

With `O=C(Nc1cccnc1)c1cc(-c2ccnc(F)c2)ccc1OCc1ccccc1`, the Potency entry in assay [1], in assay [2] and in assay [4] was “inactive” in each case. In assay [3], the activity change, negative = inhibition was -5.26%.

For the molecule `COc1cc2c3c(n(CCCn4ccnc4)c(=O)c2cc1OC)-c1cc2c(cc1C3=O)OCO2`, the Potency in assay [1] was 0.0482 µM (active); in assay [4] it was 0.0607 µM (active). Further, the Potency result in assay [2] is “inactive”. The activity change, negative = inhibition in assay [3] is -94.4%.

Take `CCc1nc(C(N)=O)c(Nc2ccc(N3CCC(N4CCN(C)CC4)CC3)c(OC)c2)nc1NC1CCOCC1`: the values for the Potency in assay [1] and in assay [3] were 3.41 µM (active) and 10 µM (active), respectively.

As for `CC[C@@]1(O)C(=O)OCc2c1cc1n(c2=O)Cc2c-1nc1ccccc1c2CCNC(C)C`, the Potency in assay [1] was 0.0054 µM (active); in assay [4] it was 0.0061 µM (active). Moreover, the activity change, negative = cytotoxicity in assay [2] was -47.2% [at 5.25 µM] (inactive). In addition, the activity change, negative = inhibition in assay [3] is -96.8% [at 5.25 µM].
